In publication PMC4336329 (PLoS ONE, 2015):
Hit rate of the full screen: of about 310,000 compounds, about 14,000 (4.5%) showed an effect of 50% or more. Effects have a minus sign here. Only a selection was taken, and strong results are over-represented in it overall.

biological target: human ether-à-go-go-related gene (hERG) potassium channel (human, UniProt Q12809); assay: primary screen, population patch clamp on CHO cells stably expressing hERG; higher = less effect of the substance
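Also: peak tail current of the secondary pulse compared with the same well before compound.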

Chain of human ether-à-go-go-related gene (hERG) potassium channel (Q12809 whole entry, looked up): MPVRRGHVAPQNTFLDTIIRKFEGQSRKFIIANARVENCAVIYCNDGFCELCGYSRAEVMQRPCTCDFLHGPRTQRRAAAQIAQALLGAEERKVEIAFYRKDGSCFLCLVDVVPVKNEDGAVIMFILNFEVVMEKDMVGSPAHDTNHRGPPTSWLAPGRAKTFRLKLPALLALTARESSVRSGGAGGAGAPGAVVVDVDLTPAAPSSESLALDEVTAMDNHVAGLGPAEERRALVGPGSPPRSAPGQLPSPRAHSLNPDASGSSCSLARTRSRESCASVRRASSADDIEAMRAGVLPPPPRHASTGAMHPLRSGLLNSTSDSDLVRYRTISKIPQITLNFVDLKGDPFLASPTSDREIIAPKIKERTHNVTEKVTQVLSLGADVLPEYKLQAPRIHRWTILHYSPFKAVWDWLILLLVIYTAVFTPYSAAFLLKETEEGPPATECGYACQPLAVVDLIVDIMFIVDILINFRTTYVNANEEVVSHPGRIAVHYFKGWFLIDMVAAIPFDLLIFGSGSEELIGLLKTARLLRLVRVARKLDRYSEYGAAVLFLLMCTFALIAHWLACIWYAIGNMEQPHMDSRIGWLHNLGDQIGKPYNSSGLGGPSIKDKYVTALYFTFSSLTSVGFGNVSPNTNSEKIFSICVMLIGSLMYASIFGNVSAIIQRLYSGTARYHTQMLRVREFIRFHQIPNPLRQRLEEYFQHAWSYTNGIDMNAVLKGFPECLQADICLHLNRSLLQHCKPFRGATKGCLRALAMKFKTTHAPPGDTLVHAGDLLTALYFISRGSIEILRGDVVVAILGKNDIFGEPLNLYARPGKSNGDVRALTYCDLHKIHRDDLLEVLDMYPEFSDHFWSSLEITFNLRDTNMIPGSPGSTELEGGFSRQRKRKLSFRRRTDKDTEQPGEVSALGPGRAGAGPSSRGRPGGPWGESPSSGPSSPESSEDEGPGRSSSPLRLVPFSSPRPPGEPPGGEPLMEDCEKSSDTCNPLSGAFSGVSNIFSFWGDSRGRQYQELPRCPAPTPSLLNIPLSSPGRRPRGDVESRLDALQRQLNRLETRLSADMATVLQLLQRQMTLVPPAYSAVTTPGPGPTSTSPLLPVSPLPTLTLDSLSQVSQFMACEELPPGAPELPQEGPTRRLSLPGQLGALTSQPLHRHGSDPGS

SMILES | hERG current change (%, negative = inhibition) at 10uM
CS(=O)(=O)c1ccccc1C(=O)NCCC(c1ccccc1)c1ccccc1 | -51.9%
ONC(=Nc1ccccc1Cl)c1ccccc1Cl | -14%
COc1ccc(CN2CCN(C(=O)c3cccs3)CC2)cc1Br | -24.4%
COc1ccc2c(c1)C=C(CN1CCN(Cc3ccccc3C)C(CCO)C1)CO2 (stereo not shown) | -25.6%
COc1ccc(CNc2ccc3c(c2)nc(C)n3C)cc1OC | -17.1%
CCN(CC)S(=O)(=O)c1cccc(-c2nnc(SCc3nnc(-c4ccccc4)o3)n2C)c1 | -67.4%
Fc1ccc(SCCc2ccncc2)cc1 | -29.9%
CCOC(=O)C1(CCOc2ccccc2)CCN(Cc2cccc(O)c2)CC1 | -63.1%
Fc1ccc(CCNCc2ccc(Br)cc2)cc1 | -53.8%
COc1ccc(C(=O)C2CN(c3ccccc3)CC2c2ccc(Cl)cc2)cc1 (stereo not shown) | -4.84%
COCc1cc(C)nc(SCC(=O)c2ccc(O)c(O)c2)c1C#N | 6.86%
CC(C(=O)N1CCN(c2ccc([N+](=O)[O-])cc2)CC1)N1C(=O)C2CC=CCC2C1=O (stereo not shown) | -72.2%
COc1ccc(C(C(=O)NC2CCCC2)N(C(=O)c2ccoc2C)c2ccccc2)cc1 (stereo not shown) | -3.9%
CCOC(=O)c1c(P(=O)(N2CCOCC2)N2CCOCC2)noc1N | -0.372%
C=CCN1C=C2C(=O)C(C)(OC(=O)C3CCCC3)C(=O)C=C2C=C1c1ccsc1 (stereo not shown) | -19.4%
Brc1ccc(C=Nc2ccc(Nc3ccccc3)cc2)s1 | 9.59%
CC(=O)C1C(c2cccc(F)c2)c2c(n[nH]c2C)CC1(C)O (stereo not shown) | 15.7%
Cc1cc(C)c(S(=O)(=O)N2CCN(C(=O)CCn3nc(C)c(C)c3C)CC2)c(C)c1 | -35.8%
Cc1cc(C)n2c(-c3ccccc3Cl)nnc2n1 | -14.8%
CCN(CC)CCCNC(=O)Cn1ncc2c(=O)oc3ccc(C)cc3c21 | -7.17%
NC(=O)C1CCN(c2nc(-c3ccccc3)nc3ccccc23)CC1 | -56%
Cc1ccccc1N1CCN(C2CCCN(C(=O)CCC(F)(F)F)C2)CC1 (stereo not shown) | -47.3%

SMILES | hERG current change (%, negative = inhibition) at 10uM
CC1=C[C@@H](C)[C@@H](c2ccc(C(F)(F)F)cc2)OC1=O | 7.01%
C=CCNc1ncnc2ccccc12 | 22.5%
CCOC(=O)CSc1nc2ccccc2c(=O)n1-c1ccc(C)cn1 | 0.327%
N#CC1(NC(=O)CSc2nnc(Nc3ccccc3F)s2)CCCC1 | 0.45%
COc1ccc(N(C(=O)c2ccco2)S(=O)(=O)c2ccccc2)cc1 | -44.3%
O=C(Cn1nnc(-c2ccccc2Cl)n1)N1CCN(S(=O)(=O)c2ccc(Cl)cc2)CC1 | -18%
Clc1ccc(OCCCCCN2CCOCC2)cc1 | -37.6%
CCS(=O)(=O)Nc1ccc(-c2nnc(SCC(=O)c3ccc(NC(C)=O)c(OC)c3)o2)cc1 | -23.8%
O=S(=O)(c1ccccc1F)N1CCN(Cc2cc3c(cc2O)OCO3)CC1 | -11.8%
COc1ccc(C(=O)OCC(=O)NC(C)CCc2ccccc2)cc1OC (stereo not shown) | 0.524%
CC1CCN(CC#CCOc2ccc(Cl)cc2)CC1.O=C(O)C(=O)O | -5.81%
Cc1ccc(-n2nc3c(c2NC(=O)c2ccc4c(c2)OCO4)CS(=O)C3)cc1 (stereo not shown) | 7.09%
COCCCN(C(=O)c1ccccc1F)c1nc(-c2ccc(OC)cc2)cs1 | 8.7%
O=C(CSc1nc(-c2ccco2)cc(C(F)(F)F)n1)N1CCN(Cc2ccccc2)CC1 | -58.8%
Cc1ccc2nc(N3C(=O)C(O)=C(C(=O)c4ccc(C)o4)C3c3ccco3)sc2c1 (stereo not shown) | 12.8%
CC(Cc1cccs1)NC(=O)Nc1ccc(F)cc1 (stereo not shown) | 18.2%
O=C(c1ccco1)N1CCN(c2nc(C3CC3)nc3sc4c(c23)CCCC4)CC1 | -29.7%
O=C(COC(=O)c1cccs1)Nc1ccc(F)c(F)c1 | 12.2%
CCn1c(SCC(=O)c2ccc3ccccc3c2)nnc1-c1cccs1 | -8.29%
O=C(CN1CCN(Cc2ccccc2Cl)CC1)N/N=C/c1ccccn1 | -25.8%
Nc1nc(NCCOCCO)nc(NCc2ccccc2)c1[N+](=O)[O-] | -1.49%
COc1ccc(Br)c(C(=O)Nc2ccc(F)cc2)c1 | -0.956%

SMILES | hERG current change (%, negative = inhibition) at 10uM
Cc1nnc(SCC(=O)NC2CCCCC2)s1 | 10.7%
CN1CCc2c(sc(NC(=O)c3ccco3)c2C(N)=O)C1.Cl | -17%
CCCC(c1nnnn1CCc1ccccc1)N1CCN(C2CCCC2)CC1 (stereo not shown) | -48.9%
Clc1ccc(-c2nnc3n2CCCS3)cc1 | 6.34%
CCCc1cc(C(=O)NCc2ccco2)no1 | 9.57%
CC(=O)N1CCN(c2nc(-c3cccs3)nc3ccccc23)CC1 | -63.2%
CC(OC(=O)c1cc(Br)ccc1O)C(=O)NC1(C#N)CCCCC1 (stereo not shown) | 27.3%
O=C(CCN1CCCCC1)N/N=C/c1ccc(Br)cc1 | -77.8%
CCCC(=O)OCCn1c(Br)nc2c1c(=O)[nH]c(=O)n2C | 16.9%
COc1ccc(C2(C(=O)Nc3ccccc3)CCOCC2)cc1 | -14.2%
Cc1ccc(OCc2nc(C#N)c(N3CCCCC3)o2)cc1 | -4.24%
CC(=O)c1cn(C)c(=O)n(C)c1=O | 4.7%
CC(=O)Nc1ccc2c(COC(=O)CC3Sc4ccccc4NC3=O)cc(=O)oc2c1 (stereo not shown) | -9.75%
COC(=O)c1ccc2c(=O)n(-c3ccccc3)c(SCN3C(=O)c4ccccc4C3=O)nc2c1 | 11%
O=c1c2ccccc2nc(/C=C/c2ccco2)n1-c1ccccc1O | -13.3%
O=C(NCC(c1cccnc1)N1CCN(c2ccc(F)cc2)CC1)Oc1ccccc1 (stereo not shown) | -26.4%
O=C(O)CN=C1CC(c2ccccc2)CC(=O)/C1=C(/O)CCCN1C(=O)c2ccccc2C1=O (stereo not shown) | 1.09%
CCOC(=O)C1CCCN(C(=O)c2cc(S(=O)(=O)N3CCCCC3)c[nH]2)C1 (stereo not shown) | 14.5%
Cc1ccc(C)c(OCC(O)CN2C(C)CCCC2C)c1.Cl (stereo not shown) | -67.9%
OC1(c2ccc(Cl)cc2)CCN(Cc2cn[nH]c2-c2ccccc2)CC1 | -77.7%
COc1ccc(CNC(=O)CCn2ccc3cc(S(=O)(=O)N4CCCC4)ccc32)cc1 | -12.4%
COc1ccc(Oc2cccc(Cl)c2CNC(=O)c2ccccc2C(=O)O)cc1 | 4.98%

SMILES | hERG current change (%, negative = inhibition) at 10uM
COc1ccc(C(c2nnnn2Cc2cccs2)N2CCN(c3ccc(F)cc3)CC2)cc1OC (stereo not shown) | -69.4%
Br.Cc1ccc(C(=O)Cn2c(=N)n(N)c3ccccc32)cc1 | -14.7%
CCC(=O)OCC(=O)Nc1cc(S(=O)(=O)N(C)C)ccc1Cl | 17.1%
COc1cc(/C=C/C(=O)OCC(=O)NCc2ccco2)ccc1OC(F)F | 6.87%
O=C(Nc1ccccc1)C1=C[C@H](c2csc3ccccc23)C[C@H](OCCCCO)O1 | -5.71%
O=C(C1CCCN1S(=O)(=O)c1cccc2nsnc12)N1CCN(c2ccc(F)cc2)CC1 (stereo not shown) | -69.3%
O=C(CCCc1ccccc1)N1CCN(c2ccc([N+](=O)[O-])cc2)CC1 | -64.7%
Cc1ccc(OCc2nc(C#N)c(N3CCCC3)o2)cc1 | -62.8%
COc1ccc(-c2ccc(SCc3cccnc3)nn2)cc1OC | 29%
Cc1ccc(S(=O)(=O)N(C)c2ccc(C(=O)NCC3CCCO3)cc2)cc1 (stereo not shown) | -16.7%
O=C(CN1C(=O)NC(CCc2ccccc2)C1=O)NC1CC1 (stereo not shown) | 18.8%
COc1ccc(F)c(CN2CCCC(CO)(Cc3cccc(Cl)c3)C2)c1 (stereo not shown) | -30.6%
CCCS(=O)(=O)N1CCN(Cc2ccc(OCc3ccccc3)c(OC)c2)CC1.O=C(O)C(=O)O | -43.2%
CCOC(=O)c1ccc(CN2Cc3ccccc3C2=O)cc1 | 2.17%
CCc1ccccc1NC(=O)c1ccc(CN2CCC(Cc3ccccc3)CC2)cc1 | -50.8%
Cc1onc(-c2ccccc2)c1-c1csc(N/N=C/c2ccccc2)n1 | 8.79%
O=C(Nc1nccs1)C1CCCN(S(=O)(=O)c2cccc3cccnc23)C1 (stereo not shown) | -3.72%
O=c1[nH][nH]cc1C=Nc1ccc(Oc2ccccc2)cc1 | 11.6%
CC(=O)NC(CC(=O)Nc1cccc(S(=O)(=O)N2CCCCC2)c1)c1ccccc1 (stereo not shown) | -1.76%
